# Laboratory results as given in PubChem BioAssay (EPA / NIEHS).
# Inconclusive results are not listed. The source made the active and inactive calls. Rule for the calls: active = hit-call score of the fitted dose curve at least 0.9, where 1 is the maximum; inconclusive = response in the unintended direction; inactive = score below 0.9.
# Columns and labels:
# [1] = molecular target: human Matrix Metalloproteinase-2 (MMP2), MMP2 (gene 4313) (UniProt P08253); test: NVS_ENZ_hMMP2: NovaScreen (NVS) Enzymatic Assay for human Matrix Metalloproteinase-2 (MMP2) (AID 2283184)
# Procedure, shortened: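 Compounds first screened in duplicate at a single 25 uM, with actives followed up in concentration series. Recombinant human MMP2 cleaves a fluorogenic substrate; fluorescence taken at 1 h, inhibition fitted relative to DMSO.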
# [2] = molecular target: human Matrix Metalloproteinase-3 (MMP3), MMP3 (gene 4314) (UniProt P08254); test: NVS_ENZ_hMMP3: NovaScreen (NVS) Enzymatic Assay for human Matrix Metalloproteinase-3 (MMP3) (AID 2283185)
# Procedure, shortened: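 Fluorescent substrate turnover by recombinant MMP3 read after 1 h, signal loss scored against DMSO. Compounds first run in duplicate at 25 uM single dose, then actives confirmed by concentration series.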
# [3] = molecular target: Collagenase 3 (Homo sapiens) (UniProt P45452); test: NVS_ENZ_hMMP13: NovaScreen (NVS) Enzymatic Assay for human Matrix Metalloproteinase-13 (MMP13) (AID 2283182)
# Procedure, shortened: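 Recombinant MMP13 cleaving fluorescent substrate, cell-free, measured 1 h after dosing. Primary duplicate screen at 25 uM; actives tested in concentration-response up to 50 uM; loss of signal relative to DMSO.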
# [4] = molecular target: human Phosphodiesterase 5 (PDE5), PDE5A (gene 8654) (UniProt O76074); test: NVS_ENZ_hPDE5: NovaScreen (NVS) Enzymatic Assay for human Phosphodiesterase 5 (PDE5) (AID 2283194)
# Procedure, shortened: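 Screening began in duplicate at 25 uM, with actives taken into concentration-response. Enzyme activity of recombinant PDE5 toward its substrate was measured at 1 h by fluorescence mobility-shift detection, relative to DMSO controls.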
# [5] = molecular target: human Matrix Metalloproteinase-7 (MMP7), MMP7 (gene 4316) (UniProt P09237); test: NVS_ENZ_hMMP7: NovaScreen (NVS) Enzymatic Assay for human Matrix Metalloproteinase-7 (MMP7) (AID 2283183)
# Procedure, shortened: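 Compounds first tested at 25 uM in duplicate, then at up to 50 uM in concentration series if active. Protease activity measured by fluorescence intensity 1 h after dosing, with fitting relative to DMSO.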
# [6] = molecular target: human Matrix Metalloproteinase-9 (MMP9), MMP9 (gene 4318) (UniProt P14780); test: NVS_ENZ_hMMP9: NovaScreen (NVS) Enzymatic Assay for human Matrix Metalloproteinase-9 (MMP9) (AID 2283190);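 note: cell-free recombinant MMP9 protease activity read by fluorescent substrate signal; active means inhibition seen as loss of fluorescence signal versus DMSO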
# Procedure, shortened: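 Cell-free fluorescence-intensity enzyme activity assay using extracted protein, read 1 h after dosing. Loss of signal versus DMSO baseline indicates inhibition; primary screen in duplicate at 25 uM, actives followed up in concentration series.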
# [7] = molecular target: cAMP-dependent protein kinase catalytic subunit alpha (Homo sapiens) (UniProt P17612); test: NVS_ENZ_hPKA: NovaScreen (NVS) Enzymatic Assay for human Protein Kinase A (PKA) (AID 2283192)
# Procedure, shortened: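 Cell-free kinase activity read by fluorescence after mobility-shift separation of substrate and product, 1 h post-dosing. Single-concentration duplicate screen (25 uM) preceded singleton concentration series (top 50 uM); loss of signal versus DMSO.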
# [8] = molecular target: human Mitogen- and Stress-activated Protein Kinase-1 (Msk1), RPS6KA5 (gene 9252) (UniProt O75582); test: NVS_ENZ_hMsk1: NovaScreen (NVS) Enzymatic Assay for human Mitogen- and Stress-activated Protein Kinase-1 (Msk1) (AID 2283187)
# Procedure, shortened: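 Chemicals first run in duplicate at 25 uM, with actives followed up in singleton concentration series to 50 uM maximum. Enzyme activity came from substrate/product mobility-shift separation with fluorescence detection after 1 h incubation of the recombinant protein.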
# [9] = molecular target: human Phosphodiesterase 10 (PDE10), PDE10A (gene 10846) (UniProt Q9Y233); test: NVS_ENZ_hPDE10: NovaScreen (NVS) Enzymatic Assay for human Phosphodiesterase 10 (PDE10) (AID 2283195)
# Procedure, shortened: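 Fluorescence readout after mobility-shift separation of substrate and product, 1 h reaction with recombinant human enzyme. Single-concentration duplicates at 25 uM, then concentration-response up to 50 uM for chemicals reaching threshold; DMSO baseline.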
# [10] = molecular target: human Phosphodiesterase 4A1 (PDE4A1), PDE4A (gene 5141) (UniProt P27815); test: NVS_ENZ_hPDE4A1: NovaScreen (NVS) Enzymatic Assay for human Phosphodiesterase 4A1 (PDE4A1) (AID 2283191)
# Procedure, shortened: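 Fluorescent substrate turnover by recombinant PDE4A1 read after 1 h by mobility-shift separation. Primary duplicate screen at 25 uM; hits retested in concentration series with a 50 uM maximum, relative to DMSO.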
# Sequence of human Matrix Metalloproteinase-9 (MMP9), MMP9 (gene 4318) (P14780 whole entry, looked up): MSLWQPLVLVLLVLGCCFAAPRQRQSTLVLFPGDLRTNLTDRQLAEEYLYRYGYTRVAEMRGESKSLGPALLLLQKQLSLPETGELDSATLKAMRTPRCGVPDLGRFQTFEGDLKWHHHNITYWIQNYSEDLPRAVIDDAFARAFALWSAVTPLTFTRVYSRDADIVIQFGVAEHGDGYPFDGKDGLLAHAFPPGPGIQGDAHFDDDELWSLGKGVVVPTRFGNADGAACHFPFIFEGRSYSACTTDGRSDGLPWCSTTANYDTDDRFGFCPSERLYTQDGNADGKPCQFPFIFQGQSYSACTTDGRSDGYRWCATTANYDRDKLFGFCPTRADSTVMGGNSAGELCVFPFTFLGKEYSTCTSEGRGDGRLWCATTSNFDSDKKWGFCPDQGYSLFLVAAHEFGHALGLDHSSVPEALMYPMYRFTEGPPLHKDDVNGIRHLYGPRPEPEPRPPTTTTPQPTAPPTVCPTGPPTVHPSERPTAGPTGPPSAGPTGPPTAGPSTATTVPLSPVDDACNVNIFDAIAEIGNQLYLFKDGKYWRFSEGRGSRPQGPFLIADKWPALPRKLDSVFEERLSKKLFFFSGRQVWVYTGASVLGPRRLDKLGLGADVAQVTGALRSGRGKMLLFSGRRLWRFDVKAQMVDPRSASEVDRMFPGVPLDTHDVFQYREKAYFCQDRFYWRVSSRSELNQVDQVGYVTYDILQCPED
# Sequence of human Matrix Metalloproteinase-2 (MMP2), MMP2 (gene 4313) (P08253 whole entry, looked up): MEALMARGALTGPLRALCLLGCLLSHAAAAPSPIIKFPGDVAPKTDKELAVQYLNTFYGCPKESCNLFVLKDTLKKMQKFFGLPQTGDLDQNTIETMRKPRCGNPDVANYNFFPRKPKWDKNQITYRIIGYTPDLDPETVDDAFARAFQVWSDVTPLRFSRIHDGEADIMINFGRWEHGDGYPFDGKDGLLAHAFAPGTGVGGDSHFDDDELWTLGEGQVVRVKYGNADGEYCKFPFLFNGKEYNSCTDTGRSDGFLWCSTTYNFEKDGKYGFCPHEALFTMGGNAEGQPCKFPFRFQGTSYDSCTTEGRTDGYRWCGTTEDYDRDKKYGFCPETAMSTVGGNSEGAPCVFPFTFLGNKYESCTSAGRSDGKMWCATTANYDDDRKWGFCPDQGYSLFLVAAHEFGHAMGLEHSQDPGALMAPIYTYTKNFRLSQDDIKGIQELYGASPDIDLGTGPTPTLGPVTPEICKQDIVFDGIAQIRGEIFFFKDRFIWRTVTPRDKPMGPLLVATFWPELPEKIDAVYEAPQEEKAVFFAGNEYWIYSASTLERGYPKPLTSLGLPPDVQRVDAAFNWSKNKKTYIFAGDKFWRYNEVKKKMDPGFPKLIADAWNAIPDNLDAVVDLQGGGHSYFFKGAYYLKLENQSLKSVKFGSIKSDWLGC
# Sequence of human Matrix Metalloproteinase-7 (MMP7), MMP7 (gene 4316) (P09237 whole entry, looked up): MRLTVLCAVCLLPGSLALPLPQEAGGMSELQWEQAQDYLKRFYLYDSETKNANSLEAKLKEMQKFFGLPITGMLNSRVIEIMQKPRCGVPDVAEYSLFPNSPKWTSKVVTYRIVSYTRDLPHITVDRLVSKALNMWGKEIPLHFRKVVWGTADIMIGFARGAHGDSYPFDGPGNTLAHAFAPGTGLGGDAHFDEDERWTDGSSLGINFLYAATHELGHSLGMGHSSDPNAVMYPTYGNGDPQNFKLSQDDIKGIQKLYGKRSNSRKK
# Sequence of human Phosphodiesterase 10 (PDE10), PDE10A (gene 10846) (Q9Y233 whole entry, looked up): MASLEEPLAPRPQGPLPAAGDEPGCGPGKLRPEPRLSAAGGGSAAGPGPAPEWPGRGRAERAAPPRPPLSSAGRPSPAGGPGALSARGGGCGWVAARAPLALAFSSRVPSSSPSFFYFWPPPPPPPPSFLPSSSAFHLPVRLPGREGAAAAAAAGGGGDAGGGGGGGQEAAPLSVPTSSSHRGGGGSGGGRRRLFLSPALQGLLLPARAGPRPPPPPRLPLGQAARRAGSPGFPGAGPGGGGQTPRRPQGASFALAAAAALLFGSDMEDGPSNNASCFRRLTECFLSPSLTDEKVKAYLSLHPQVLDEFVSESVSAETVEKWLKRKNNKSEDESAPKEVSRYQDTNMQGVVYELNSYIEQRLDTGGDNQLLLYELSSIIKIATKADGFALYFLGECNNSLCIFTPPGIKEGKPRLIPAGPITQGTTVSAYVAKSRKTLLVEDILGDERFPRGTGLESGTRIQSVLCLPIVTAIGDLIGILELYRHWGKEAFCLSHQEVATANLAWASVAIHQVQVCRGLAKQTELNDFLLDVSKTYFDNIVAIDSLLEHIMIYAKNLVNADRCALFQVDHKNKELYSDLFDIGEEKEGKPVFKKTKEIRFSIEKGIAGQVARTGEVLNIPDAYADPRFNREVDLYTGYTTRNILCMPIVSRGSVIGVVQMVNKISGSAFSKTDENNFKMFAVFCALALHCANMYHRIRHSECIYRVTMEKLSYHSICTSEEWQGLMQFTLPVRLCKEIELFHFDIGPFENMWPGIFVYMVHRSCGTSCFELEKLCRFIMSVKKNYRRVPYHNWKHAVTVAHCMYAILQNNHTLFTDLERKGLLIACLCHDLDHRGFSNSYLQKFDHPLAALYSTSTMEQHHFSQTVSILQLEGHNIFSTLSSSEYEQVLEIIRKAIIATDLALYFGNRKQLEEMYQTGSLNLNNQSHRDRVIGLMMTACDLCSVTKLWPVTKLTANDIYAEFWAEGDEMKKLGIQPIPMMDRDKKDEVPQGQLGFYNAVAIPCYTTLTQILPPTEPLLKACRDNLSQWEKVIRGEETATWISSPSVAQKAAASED
# Sequence of human Matrix Metalloproteinase-3 (MMP3), MMP3 (gene 4314) (P08254 whole entry, looked up): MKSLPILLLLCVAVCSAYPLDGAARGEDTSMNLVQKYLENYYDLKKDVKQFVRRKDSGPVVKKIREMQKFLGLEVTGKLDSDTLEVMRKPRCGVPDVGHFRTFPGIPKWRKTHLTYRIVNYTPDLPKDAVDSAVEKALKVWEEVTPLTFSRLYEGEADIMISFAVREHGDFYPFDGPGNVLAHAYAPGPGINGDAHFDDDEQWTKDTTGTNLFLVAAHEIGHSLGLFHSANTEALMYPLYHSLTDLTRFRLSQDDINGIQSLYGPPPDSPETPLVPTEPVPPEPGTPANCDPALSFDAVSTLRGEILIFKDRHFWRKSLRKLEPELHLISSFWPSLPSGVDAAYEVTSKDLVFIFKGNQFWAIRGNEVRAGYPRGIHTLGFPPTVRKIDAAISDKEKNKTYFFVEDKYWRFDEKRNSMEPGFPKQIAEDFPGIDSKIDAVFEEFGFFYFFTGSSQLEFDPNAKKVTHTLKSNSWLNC
# Sequence of human Mitogen- and Stress-activated Protein Kinase-1 (Msk1), RPS6KA5 (gene 9252) (O75582 whole entry, looked up): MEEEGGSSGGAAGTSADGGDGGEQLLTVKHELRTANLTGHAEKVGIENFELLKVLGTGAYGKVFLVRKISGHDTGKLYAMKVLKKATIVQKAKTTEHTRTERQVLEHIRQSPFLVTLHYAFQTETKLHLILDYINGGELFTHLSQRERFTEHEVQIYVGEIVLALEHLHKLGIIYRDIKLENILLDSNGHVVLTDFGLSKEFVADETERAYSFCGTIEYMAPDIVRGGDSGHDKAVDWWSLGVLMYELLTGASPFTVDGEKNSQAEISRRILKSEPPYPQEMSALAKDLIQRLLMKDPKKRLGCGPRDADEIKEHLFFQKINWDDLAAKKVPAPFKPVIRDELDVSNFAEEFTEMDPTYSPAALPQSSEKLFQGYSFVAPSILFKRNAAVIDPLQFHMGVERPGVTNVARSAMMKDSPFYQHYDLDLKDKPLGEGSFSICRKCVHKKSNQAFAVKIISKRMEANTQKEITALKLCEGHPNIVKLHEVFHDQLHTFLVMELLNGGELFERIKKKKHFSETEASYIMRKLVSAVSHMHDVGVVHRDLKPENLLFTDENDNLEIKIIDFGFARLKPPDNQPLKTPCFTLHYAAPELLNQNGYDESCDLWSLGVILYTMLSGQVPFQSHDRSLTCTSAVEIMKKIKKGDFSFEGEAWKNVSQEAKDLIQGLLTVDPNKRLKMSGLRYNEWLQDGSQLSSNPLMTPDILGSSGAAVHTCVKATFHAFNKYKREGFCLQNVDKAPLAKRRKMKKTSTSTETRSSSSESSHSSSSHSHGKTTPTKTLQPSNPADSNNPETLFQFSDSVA
# Sequence of human Phosphodiesterase 4A1 (PDE4A1), PDE4A (gene 5141) (P27815 whole entry, looked up): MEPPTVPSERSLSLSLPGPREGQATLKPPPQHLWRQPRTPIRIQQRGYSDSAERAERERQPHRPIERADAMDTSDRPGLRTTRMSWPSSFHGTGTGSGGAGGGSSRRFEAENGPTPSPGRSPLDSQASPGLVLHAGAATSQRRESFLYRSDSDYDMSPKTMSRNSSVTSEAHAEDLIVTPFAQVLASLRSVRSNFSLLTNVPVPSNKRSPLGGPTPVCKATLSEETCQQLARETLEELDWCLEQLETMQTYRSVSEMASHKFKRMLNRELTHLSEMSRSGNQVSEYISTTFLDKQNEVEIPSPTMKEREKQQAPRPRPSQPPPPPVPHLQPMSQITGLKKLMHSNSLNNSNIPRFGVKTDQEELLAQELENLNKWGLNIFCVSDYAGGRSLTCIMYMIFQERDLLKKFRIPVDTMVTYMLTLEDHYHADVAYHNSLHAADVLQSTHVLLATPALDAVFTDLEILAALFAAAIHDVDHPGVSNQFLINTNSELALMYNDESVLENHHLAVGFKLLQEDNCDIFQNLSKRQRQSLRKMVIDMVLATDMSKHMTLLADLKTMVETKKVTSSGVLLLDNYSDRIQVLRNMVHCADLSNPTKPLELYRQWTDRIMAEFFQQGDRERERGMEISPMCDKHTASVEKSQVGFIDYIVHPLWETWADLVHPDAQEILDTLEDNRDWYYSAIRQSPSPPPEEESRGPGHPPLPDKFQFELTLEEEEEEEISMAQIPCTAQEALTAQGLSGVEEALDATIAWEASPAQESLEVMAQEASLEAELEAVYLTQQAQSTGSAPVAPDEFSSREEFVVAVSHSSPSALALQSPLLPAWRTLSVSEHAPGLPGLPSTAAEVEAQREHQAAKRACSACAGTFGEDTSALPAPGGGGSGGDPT
smiles,measurement,setting,value
CC(=O)c1ccccc1,AC50,[1],26.7 µM (active)
CCCCOC(=O)c1ccccc1,outcome,[2],inactive
COCc1nnc(-c2ccc[n+]([O-])c2)n1-c1c(Cl)c(Cl)cc2[nH]c(=O)c(=O)[nH]c12,AC50,[3],21.5 µM (active)
same,AC50,[1],7.26 µM (active)
same,outcome,[4],inactive
CC(C)C(=O)Nc1ccc([N+](=O)[O-])c(C(F)(F)F)c1,outcome,[5],inactive
same,AC50,[1],12.7 µM (active)
O=C(NO)C1(NS(=O)(=O)c2ccc(Oc3ccc(F)cc3)cc2)CCOCC1,AC50,[3],0.00244 µM (active)
same,AC50,[5],14.7 µM (active)
same,AC50,[2],1.92 µM (active)
same,AC50,[6],0.00916 µM (active)
same,outcome,[7],inactive
same,AC50,[4],10.4 µM (active)
Cc1nc(-c2ccccn2)ncc1C(=O)Nn1cc(C)c2cc(F)ccc21,outcome,[8],inactive
same,outcome,[4],inactive
same,outcome,[9],inactive
Cc1ncc([C@@H](CCCCCCc2ccc3c(n2)NCCC3)CC(=O)O)cn1,outcome,[8],inactive
same,outcome,[10],inactive
same,outcome,[4],inactive
same,AC50,[9],18.2 µM (active)
CCCCN1C(=O)[C@@H]([C@H](O)C2CCCCC2)NC(=O)C12CCN(Cc1ccc(Oc3ccc(C(=O)O)cc3)cc1)CC2,outcome,[6],inactive
CC[C@H](C)C(=O)O[C@H]1C[C@H](O)C=C2C=C[C@H](C)[C@H](CC[C@@H](O)C[C@@H](O)CC(=O)O)[C@H]21,outcome,[5],inactive
same,outcome,[1],inactive
same,outcome,[6],inactive
